From PubChem
Compounds with a hit are over-represented: about 5% of the library has one in this group of screens.
AI-2 QS mod = modulates the Vibrio harveyi AI-2 quorum sensing system | Vibrio harveyi JMH597 AI-2 luminescence/OD600 ratio, 9 h; stronger effect = lower value; strain lacks LuxN and CqsS sensors; 0 = neutral-control median | activity change, % at 7.5 µM | 300,000 tested, 0.4% active; in the data active = activity change below about -75%, passing the limit was not always enough; inconclusive = no clear call, values can overlap the other calls;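 also: luminescence divided by OD600 gain over 9 h not by final OD600 alone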
CHT allo act = human CHT allosteric activation. CHT-expressing cells, membrane potential dye, choline EC20; stronger effect = higher value; LV-AA mutant CHT in HEK293 cells. B-score at 10 µM. 310,000 tested, 0.49% active. AID 488977;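 active = initial fluorescence not abnormally high and integrated response B-score, plate-corrected, over 3 SD above library mean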
ALR inh = inhibitors of human sulfhydryl oxidase ALR; purified ALR, DTT oxidation, H2O2 HRP-luminol luminescence; AID 485317; inhibition, % (concentration not given with the values); P55789; 290,000 tested, 3.8% active;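 active = mean replicate inhibition above about 79%, with every replicate also reaching it, limit read from the data; inconclusive = only one of the two criteria met; inactive = mean below limit and not every replicate reaching it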
PREPL inh = inhibits the human prolyl oligopeptidase-like enzyme. Q4J6C6. recombinant PREPL, fluorescence polarization activity-based probe. inhibition, % at 5.96 µM. 320,000 tested, 0.68% active. AID 2751; in the data active = inhibition above about 43%;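 also: 0% = enzyme with DMSO and 100% = wells lacking enzyme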
Target sequence (Q4J6C6 whole entry, looked up): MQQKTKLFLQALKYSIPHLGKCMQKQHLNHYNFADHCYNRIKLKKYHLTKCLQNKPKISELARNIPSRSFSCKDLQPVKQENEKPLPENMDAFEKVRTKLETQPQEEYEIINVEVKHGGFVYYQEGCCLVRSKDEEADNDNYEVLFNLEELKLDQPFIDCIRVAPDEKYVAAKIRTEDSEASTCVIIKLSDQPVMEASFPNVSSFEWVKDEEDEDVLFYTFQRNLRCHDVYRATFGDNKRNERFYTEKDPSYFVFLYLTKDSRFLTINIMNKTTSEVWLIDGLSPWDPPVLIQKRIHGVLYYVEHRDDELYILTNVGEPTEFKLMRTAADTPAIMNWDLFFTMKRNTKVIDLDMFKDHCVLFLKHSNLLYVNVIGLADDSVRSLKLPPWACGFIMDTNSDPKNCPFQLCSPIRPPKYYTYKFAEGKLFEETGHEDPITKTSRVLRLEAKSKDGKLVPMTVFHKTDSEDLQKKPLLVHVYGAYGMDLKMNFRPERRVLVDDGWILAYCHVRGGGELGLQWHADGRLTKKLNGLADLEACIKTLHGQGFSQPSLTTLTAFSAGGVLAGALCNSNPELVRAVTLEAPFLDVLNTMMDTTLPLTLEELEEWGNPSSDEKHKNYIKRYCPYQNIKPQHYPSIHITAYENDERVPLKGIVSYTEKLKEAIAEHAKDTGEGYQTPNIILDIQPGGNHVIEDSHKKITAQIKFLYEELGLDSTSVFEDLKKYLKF
CHT inh = human CHT choline transport inhibition. CHT-expressing cells, membrane potential dye, choline response; stronger effect = lower value. Q9GZV3. AID 488975. 310,000 tested, 0.86% active. B-score at 10 µM;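 active = B-score over 3 SD under the library average, and starting fluorescence ratio not unusually high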;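 also: choline stimulus applied at its EC90 after an EC20 pre-addition; B-score computed on integrated fluorescence ratio after choline addition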
The depositor's hits bear a star; i = inactive; ? = inconclusive; . = not tested or not shown.

SMILES	AI-2 QS mod	CHT allo act	ALR inh	PREPL inh	CHT inh
CCOc1cc(/C=N/NC(=O)Nc2ccccc2)ccc1O	31	i	99*	9	i
Fc1ccc(-c2cn3cc(C(F)(F)F)cc(Cl)c3n2)cc1	19	i	-4	-5	i
O=C(NCc1ccccn1)c1cc(S(=O)(=O)N2CCCCC2)ccc1Cl	.	.	-5	4	.
COc1cc(/C=C(/C#N)c2ccc(F)cc2)ccc1OCc1ccc(C(=O)O)o1	15	i	97*	-11	i
CCOc1nc(N2CCOCC2)nc(N2CCOCC2)n1	10	i	-4	4	i
CNC(=O)c1cc(Nc2nnc(-c3ccc(O)cc3)c3ccccc23)ccc1OC	31	i	98*	5	i
N#CC1=C(N2CCOCC2)/C(=C\c2ccccc2)CC1	16	i	93*	-12	i
CCCCc1nc2cc(C(=O)N3CCN(c4cnccn4)CC3)ccc2o1	.	i	-3	-5	-9.7*
COc1ccc(/C=C2\SC(N3CCCCC3)=NC2=O)cc1OC	12	i	-13	14	i
C=CCn1sc(N)c(C(=O)OCC)c1=S	3	i	99*	-2	i
O=C(COc1ccc(F)cc1Cl)Nc1cccc(S(=O)(=O)N2CCCCCC2)c1	.	.	-2	16	.
COc1ccc(NC2CCCN(C(=O)c3ccc(C)nc3)C2)cc1 (centres undefined)	34	i	99*	3	i
CCc1nnc(SCC(=O)Nc2nc(C)c(C(=O)N(C)C)s2)n1CC	20	i	-3	-1	i
O=P(CCCCCCCCCP(=O)(c1ccccc1)c1ccccc1)(c1ccccc1)c1ccccc1	3	i	-12	30	i
CCN(CC)c1ccc(NC(=O)CN2C(=O)CSc3ncccc32)c(C)c1	10	i	97*	-7	i
O=C(CSc1cccs1)Nc1cccc2ccccc12	25	i	.	-12	i
CC(O)CC(C(=O)NNc1ccccc1)C(=O)NNc1ccccc1 (centres undefined)	11	i	99*	11	i
C=CCNC(=S)/C(=C(\[O-])c1ccc(Cl)cc1)[n+]1ccccc1	27	i	98*	8	i
COC(C/C=C/[C@@H](O)[C@H](C)OCc1ccccc1)OC	-2	i	-8	9	i
CCOc1cc(/C=C/c2cc(C(=O)O)c3ccccc3n2)ccc1O	41	i	89*	2	i
CCN1CCN(c2c(Cl)cccc2NC(=O)c2ccc([N+](=O)[O-])o2)CC1	21	7.1*	.	11	i
CN(C)CC(O)CN(c1ccccc1)c1ccccc1 (centres undefined)	-10	i	99*	6	i
CCOC(=O)C1=C(C)NC(=O)NC1c1ccc(OC(=O)c2ccco2)c(OC)c1 (centres undefined)	26	i	0	67*	i
Cc1ccc(NC(=O)c2ccc(Cn3cc(Cl)cn3)o2)c(C)c1	17	i	-11	1	i
CN(C)c1ccc(/C=N/NC(=O)CNC(=O)/C=C/c2ccco2)cc1	19	i	91*	-6	i
SMILES	AI-2 QS mod	CHT allo act	ALR inh	PREPL inh	CHT inh
CN1CCN(C(CNC(=O)C(=O)Nc2ccc3c(c2)OCO3)c2ccc(F)cc2)CC1 (centres undefined)	22	i	-10	14	i
COc1ccc(Nc2nc(NCC3CCCO3)c3ccccc3n2)c(OC)c1 (centres undefined)	8	i	98*	23	i
CCN(CC)c1ccc(NC(=S)Nc2ccc(F)cc2)cc1	-5	.	.	.	.
COc1ccc(OCC(=O)N/N=C/c2ccc(N(C)C)cc2)cc1	7	i	98*	4	i
COc1ccc2[nH]cc(C(=O)CN3CC(C)CC(C)C3)c2c1 (centres undefined)	17	i	-9	7	i
Cc1nc(C)n(C(C)CNC(=O)c2ccco2)n1 (centres undefined)	28	i	7	.	i
O=C(Cn1ncc(Cl)c(Cl)c1=O)NCC1CCCCC1	.	i	95*	-6	i
O=[N+]([O-])c1cc(Br)c(O)c(C=Nc2ccc(N3CCOCC3)cc2)c1	7	i	12	16	i
O=C(O)CCC(=O)Nc1ccccc1C(=O)NCCc1ccccc1	4	i	12	6	i
CCOc1ccc(C(=O)OCC(=O)NC(C)C)cc1	22	i	-22	-12	i
O=C(O)c1ccc(N/N=C2/CCCc3ccccc32)cc1	8	i	98*	10	i
COc1cc(-n2c(-c3ccccc3)n[nH]c2=S)c(OC)cc1Cl	4	i	79*	-1	i
COCC(C)N=C1NN=C(c2ccc(NC(C)=O)cc2)CS1 (centres undefined)	26	i	98*	4	i
CCn1cc(C(=O)NCc2ccc(C)cc2)c(=O)c2cc(S(=O)(=O)N(C)C)ccc21	23	i	-3	8	i
CCc1ccc(NC2=NCC(c3ccccc3)S2)cc1 (centres undefined)	-95*	i	.	2	i
CCc1ccc(S(=O)(=O)NC2CC(C)(C)NC(C)(C)C2)cc1	.	i	0	3	i
O=C(Nc1cccnc1Cl)c1ccc(Cl)c([N+](=O)[O-])c1	15	i	-16	3	i
COc1ccc(N2CCN(C(=O)c3cccc(NC4=NC5CS(=O)(=O)CC5S4)c3)CC2)cc1 (centres undefined)	27	i	93*	1	i
COc1ccc(CCN(CC(=O)NC(C)(C)C)C(=O)Cn2nnc(-c3ccc(C)o3)n2)cc1OC	22	i	-5	-1	i
O=C(Nc1ccc2c(c1)OCO2)N1CCN(c2ccc(F)cc2)CC1	15	i	58	19	i
COCc1c(C(=O)NC2CCCCCC2)oc2ccccc12	2	i	89*	11	i
CCN(CC)c1ccc(/C=N/NC(=O)c2c[nH]c3ccccc23)cc1	24	i	72	22	i
CN(C(=S)Nc1ccc(SC(F)F)cc1)c1ccc(O)cc1	33	i	81*	22	i
Cc1ccc(/C=N/n2c(C3CCCCC3)n[nH]c2=S)o1	16	i	97*	7	i
CC1CC(C)CN(S(=O)(=O)c2ccc(C(=O)Nc3nnc(-c4cccs4)o3)cc2)C1 (centres undefined)	76	i	72	5	i
O=C(COC(=O)c1cccc(-n2cnnn2)c1)c1ccc(Br)cc1	-2	i	-1	-2	i
CCCS(=O)(=O)N1CCN=C1SCc1cccc2ccccc12	6	i	99*	30	i
CCCCN(CCCNc1ncnc2nc[nH]c12)c1ccccc1	19	i	93*	31	i
CC1S/C(=N/N=C2CCCCC2)NC1=O (centres undefined)	39	i	6	-1	i
O=C(Cc1ccc(Br)cc1)Nc1cccc(-c2cn3c(n2)SCC3)c1	29	i	12	15	i
